# From PubChem
# CHRM1 antagonist: antagonists of human M1 muscarinic receptor; P11229; AID 588852; CHO-K1 hM1, Fluo-8 calcium fluorescence, ACh EC80 antagonist; hit rate 1.3% among 360,000; inhibition, % at 3 µM;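 active = percent inhibition above its own plate's cutoff, namely the mean of that plate's compound wells plus 3 SD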;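 also: peak over basal fluorescence ratio during 140 s after agonist addition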
# Target sequence (P11229 whole entry, looked up): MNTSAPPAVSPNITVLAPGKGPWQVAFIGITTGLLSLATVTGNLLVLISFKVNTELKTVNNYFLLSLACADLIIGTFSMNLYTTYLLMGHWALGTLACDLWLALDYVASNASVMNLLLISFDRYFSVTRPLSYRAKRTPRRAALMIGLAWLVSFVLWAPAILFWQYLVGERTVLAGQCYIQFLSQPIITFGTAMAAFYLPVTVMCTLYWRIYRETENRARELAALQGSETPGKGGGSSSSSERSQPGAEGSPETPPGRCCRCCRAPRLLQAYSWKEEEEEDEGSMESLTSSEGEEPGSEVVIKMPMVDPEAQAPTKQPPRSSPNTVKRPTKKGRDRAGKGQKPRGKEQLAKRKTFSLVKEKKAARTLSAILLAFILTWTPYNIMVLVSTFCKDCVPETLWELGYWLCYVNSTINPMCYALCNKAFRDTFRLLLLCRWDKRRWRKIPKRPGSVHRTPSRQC
# CHRM1 PAM: human CHRM1 positive allosteric modulation; hit rate 0.088% among 360,000; AID 588819; CHO-K1 hM1, Fluo-8 calcium fluorescence, ACh EC20; 0% = ACh EC20, 100% = maximal ACh; activation, % at 3 µM; P11229; in the data active = activation above about 19%, passing the limit was not always enough
# CHO-K1 Ca ag: nonselective activator or artifact in parental CHO-K1 cells. AID 602248. activation, % at 3 µM. Fluo-8 calcium fluorescence; scaled to maximal ATP response, vehicle zero. hit rate 0.48% among 360,000; in the data active = activation above about 15%;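 also: untransfected CHO-K1 host cells lacking M1 receptor as counterscreen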
# M1 PAM parental: counter-screen for M1 PAMs: effect in parental CHO-K1 cells. ATP EC20, Fluo-8 calcium fluorescence; 0% at ATP EC20, 100% at ATP max. activation, % at 3 µM. hit rate 0.02% among 360,000. AID 602247;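 active = activation above the run cutoff, the mean activation of all test compounds plus 3 SD, cut at about 40% in these data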;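 also: peak over basal fluorescence ratio in a 140 s read after ATP addition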
# CHRM1 agonist: human M1 muscarinic receptor agonism | P11229 | CHO-K1 hM1, Fluo-8 calcium fluorescence, agonist mode; 0% DMSO, 100% acetylcholine EC100 | activation, % at 3 µM | hit rate 0.33% among 360,000 | AID 588814;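 active = activation above the run's mean compound activation plus 3 SD, cut at about 16% in these data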;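 also: peak over basal fluorescence ratio within a 140 s kinetic read after compound addition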
# CHO-K1 Ca antag: nonselective inhibitor or artifact in parental CHO-K1 cells; inhibition, % at 3 µM; hit rate 0.6% among 360,000; ATP-induced calcium, Fluo-8 fluorescence;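 active = inhibition above a per-plate cutoff, the plate's mean sample inhibition plus 3 SD, cut at about 24% in these data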
# A number is an active result; n = inactive. Most compounds without a hit are left out; they make up all but 2.4% or so of the library.
SMILES,CHRM1 antagonist,CHRM1 PAM,CHO-K1 Ca ag,M1 PAM parental,CHRM1 agonist,CHO-K1 Ca antag
O=C(CSc1cc(Cl)ccc1Cl)NCC(=O)Nc1ccc(F)c(F)c1F,n,n,15,n,n,n
CCCCn1nnnc1C(c1cc2ccccc2o1)N1CCN(C/C=C/c2ccccc2)CC1 (configuration not stated),55.6,n,n,n,n,n
OC1CCC(Nc2ccn3nc(-c4cccc(Cl)c4)cc3n2)CC1 (configuration not stated),n,n,n,n,n,n
Cc1cccc(NC(=S)NCc2ccco2)n1,n,n,17,n,n,n
Fc1ccc(CN2CCN(C(c3ccccc3)c3ccccc3)CC2)cc1,36,n,n,n,n,n
O=C(/C=C/c1ccco1)NCC1OCCc2ccccc21 (configuration not stated),n,n,n,n,n,n
Cc1c(C(=O)NCC2COc3ccccc3O2)oc2ccc(S(=O)(=O)N3CC(C)CC(C)C3)cc12 (configuration not stated),n,n,n,n,n,n
Cc1cccc(COCC(CC(C)C)N2CCN(C(=O)c3ccc(C(C)(C)C)cc3)CCC2=O)c1 (configuration not stated),n,n,n,n,n,n
O=C(O)c1cccc([N+](=O)[O-])c1C(=O)Nc1ccc2ccccc2c1,n,n,n,n,n,n
CCOC(=O)N1CCN(c2ncnc3c2[nH]c2ccc(F)cc23)CC1,27.7,n,n,n,n,n
C=CC(=O)Nc1ccc(CN2C(=O)N(c3c(Cl)c(OC)cc(OC)c3Cl)Cc3cnc(NCCCCN(CC)CC)nc32)cc1,39,n,n,n,n,n
COc1cc(Cl)c(CNC[C@H]2O[C@@H](n3ccc(=O)[nH]c3=O)[C@H](O)[C@@H]2O)c(Cl)c1O,n,n,n,n,n,n
O=C(c1cccc(C(=O)N2CCN(Cc3ccccc3)CC2)c1)N1CCN(Cc2ccccc2)CC1,n,n,n,n,n,n
CC1(C)CC(NC(=S)NC(=O)c2cc(Br)ccc2Cl)CC(C)(C)N1,n,n,n,n,22,n
CCc1ccccc1NC(=O)COC(=O)C1C2CC3OC(=O)C1C3C2 (configuration not stated),n,n,n,n,n,n
CCC(=O)N1CCc2cc(S(=O)(=O)CCC(=O)NCc3ccc4c(c3)OCO4)ccc21,n,n,n,n,n,n
N#CC1=C(N)Oc2cc(O)c(Cl)cc2C1c1cccnc1 (configuration not stated),n,n,n,n,n,n
COc1ccc(-n2nnnc2C(c2cc3ccccc3o2)N2CCN(C/C=C/c3ccccc3)CC2)cc1 (configuration not stated),57.5,n,n,n,n,n
COc1ccccc1N1CCN(CC(=O)Nc2cc(C)nn2-c2nc(C)cc(C)n2)CC1,n,n,n,n,n,n
Cc1cccc(OCCC(=O)OCC(=O)N2c3ccccc3NC(=O)C2(C)C)c1,n,n,n,n,n,n
CCOc1ccc(Br)cc1C(=O)Nc1ccc(C(=O)NCC(C)C)cc1,n,n,n,n,n,n
COC(=O)c1c(C(=O)OC)c2ccccn2c1C(=O)c1ccc([N+](=O)[O-])cc1,n,n,n,n,n,n
Cc1ccccc1Nc1nc(N)nc(COC(=O)c2ccccc2)n1,n,n,n,n,n,n
N#Cc1cc([N+](=O)[O-])ccc1N1CCN(c2ccccc2O)CC1,n,n,n,n,n,n
Cc1c(OC(C)C(=O)NCc2cccnc2)ccc2c3c(c(=O)oc12)CCCC3 (configuration not stated),n,n,n,n,n,58
SMILES,CHRM1 antagonist,CHRM1 PAM,CHO-K1 Ca ag,M1 PAM parental,CHRM1 agonist,CHO-K1 Ca antag
Fc1ccc(C(c2nnnn2Cc2cccs2)N2CCN(C3CCCC3)CC2)cc1 (configuration not stated),n,n,n,n,n,n
O=C(CSc1nnc(NC2CCCCC2)s1)NN1C(=O)NC2(CCCCC2)C1=O,n,n,n,n,n,n
C/C(=N\N1C(=O)c2ccccc2NC1c1ccco1)c1ccccc1O (configuration not stated),n,n,n,n,n,n
COc1ccc(NC(=O)c2cccc(N3C(=O)C4C5C=CC(C6CC56)C4C3=O)c2)cc1 (configuration not stated),n,n,15.4,n,n,n
CCC(=O)N1CCN(c2ccc(NC(=O)COc3cccc(C)c3C)cc2)CC1,n,n,n,n,n,n
FC(F)(F)c1cccc(-c2nc3nc(Cl)c(Cl)nc3[nH]2)c1,n,n,18.1,n,n,n
COC(=O)C1CCCCN1C(=O)c1cc(COc2cccc3cnccc23)on1 (configuration not stated),42.9,n,15.3,n,n,28.1
CCOC(=O)Nc1ccc2c(c1)N(C(=O)N1CCN(C)CC1)c1ccccc1S2,97.3,n,n,n,n,n
